Experiments:
Assay in all cases: log2 ratio of Biotin-Ahx-Ub-VS probe labelling (fragment/DMSO); higher = less target engagement (more negative = stronger competition), active = hit call of the paper (q ≤ 0.05, log2 ratio ≤ -1)
Details in all cases: compound concentration: 200 uM; treatment time: 3 h
[1] = target: USP34 (UniProt Q70CQ2)
Procedure, shortened: (§1)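 Labelled DUBs from HEK293T lysate were NeutrAvidin-enriched, digested with LysC and trypsin, and run by diaPASEF LC-MS/MS. Before that, each 495 µg sample in Tris/CHAPS/IGEPAL buffer with protease inhibitors was treated in triplicate with fragment at 200 µM or vehicle for 3 h, then with Biotin-Ahx-Ub-VS at 0.5 µM final for 1 h. Values are average log2 ratios of fragment over vehicle by unpaired t-test, based on global-median-normalised Spectronaut label-free quantities from proteins with ≥2 unique peptides.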

[2] = target: T1, USP36 (UniProt Q9P275)
T1 sequence (whole entry): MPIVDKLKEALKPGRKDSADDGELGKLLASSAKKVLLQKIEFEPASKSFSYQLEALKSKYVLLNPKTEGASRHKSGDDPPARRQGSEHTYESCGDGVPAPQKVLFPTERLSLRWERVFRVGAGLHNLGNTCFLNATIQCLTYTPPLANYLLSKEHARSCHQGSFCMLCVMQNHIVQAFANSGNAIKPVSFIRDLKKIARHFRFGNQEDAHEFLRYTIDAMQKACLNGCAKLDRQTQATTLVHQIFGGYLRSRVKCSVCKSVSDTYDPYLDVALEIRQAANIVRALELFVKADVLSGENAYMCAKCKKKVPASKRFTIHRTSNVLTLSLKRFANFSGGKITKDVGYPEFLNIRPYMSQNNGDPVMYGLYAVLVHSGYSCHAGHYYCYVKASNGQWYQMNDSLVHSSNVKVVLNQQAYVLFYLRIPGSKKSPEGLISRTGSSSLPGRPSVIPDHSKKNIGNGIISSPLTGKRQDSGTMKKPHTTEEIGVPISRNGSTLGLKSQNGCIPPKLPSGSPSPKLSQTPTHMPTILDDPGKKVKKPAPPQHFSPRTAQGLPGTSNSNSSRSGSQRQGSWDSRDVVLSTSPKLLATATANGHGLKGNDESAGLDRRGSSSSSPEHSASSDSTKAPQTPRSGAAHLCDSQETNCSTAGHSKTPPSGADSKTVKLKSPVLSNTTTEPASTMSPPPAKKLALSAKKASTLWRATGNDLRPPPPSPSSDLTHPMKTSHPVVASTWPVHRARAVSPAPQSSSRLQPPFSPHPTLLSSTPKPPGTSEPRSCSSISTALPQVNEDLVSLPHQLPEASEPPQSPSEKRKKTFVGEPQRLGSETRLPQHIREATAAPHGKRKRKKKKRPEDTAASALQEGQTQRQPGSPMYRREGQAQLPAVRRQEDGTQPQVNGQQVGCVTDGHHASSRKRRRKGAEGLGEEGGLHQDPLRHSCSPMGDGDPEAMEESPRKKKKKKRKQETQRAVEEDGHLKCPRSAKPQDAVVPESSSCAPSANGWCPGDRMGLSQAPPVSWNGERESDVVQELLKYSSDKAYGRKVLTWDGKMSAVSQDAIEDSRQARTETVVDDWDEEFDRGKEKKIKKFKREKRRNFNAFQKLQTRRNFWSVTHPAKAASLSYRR
Procedure, shortened: as §1

[3] = target: T2, USP38 (UniProt Q8NB14)
T2 sequence (whole entry): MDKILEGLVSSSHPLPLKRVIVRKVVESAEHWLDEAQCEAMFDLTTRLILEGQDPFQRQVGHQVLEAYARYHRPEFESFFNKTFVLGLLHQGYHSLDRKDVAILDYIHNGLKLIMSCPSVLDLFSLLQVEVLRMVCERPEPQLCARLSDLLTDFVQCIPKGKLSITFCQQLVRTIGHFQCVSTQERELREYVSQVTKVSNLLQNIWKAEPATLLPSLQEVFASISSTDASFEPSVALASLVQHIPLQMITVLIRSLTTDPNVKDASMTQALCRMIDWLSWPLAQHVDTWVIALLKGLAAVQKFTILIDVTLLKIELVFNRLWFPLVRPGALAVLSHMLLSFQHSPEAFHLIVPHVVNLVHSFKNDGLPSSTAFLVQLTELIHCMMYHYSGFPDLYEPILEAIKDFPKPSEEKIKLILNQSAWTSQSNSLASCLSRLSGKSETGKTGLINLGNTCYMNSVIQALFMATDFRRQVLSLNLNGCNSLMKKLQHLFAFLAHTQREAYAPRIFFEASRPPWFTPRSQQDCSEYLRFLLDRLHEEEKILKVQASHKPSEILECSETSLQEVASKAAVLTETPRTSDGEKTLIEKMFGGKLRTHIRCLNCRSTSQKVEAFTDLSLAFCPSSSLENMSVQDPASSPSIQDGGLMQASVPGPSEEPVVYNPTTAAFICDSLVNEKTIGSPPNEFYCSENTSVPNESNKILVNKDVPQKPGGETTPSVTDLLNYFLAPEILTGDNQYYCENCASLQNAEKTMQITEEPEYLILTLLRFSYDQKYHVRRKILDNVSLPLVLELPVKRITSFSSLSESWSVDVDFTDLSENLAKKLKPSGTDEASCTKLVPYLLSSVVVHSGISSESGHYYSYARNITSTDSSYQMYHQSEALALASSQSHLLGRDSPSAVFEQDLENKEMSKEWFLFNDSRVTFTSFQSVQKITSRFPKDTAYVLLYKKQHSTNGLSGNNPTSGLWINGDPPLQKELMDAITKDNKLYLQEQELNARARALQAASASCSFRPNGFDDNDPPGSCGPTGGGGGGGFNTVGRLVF
Procedure, shortened: as §1

[4] = target: T3, USP39 (UniProt Q53GS9)
T3 sequence (whole entry): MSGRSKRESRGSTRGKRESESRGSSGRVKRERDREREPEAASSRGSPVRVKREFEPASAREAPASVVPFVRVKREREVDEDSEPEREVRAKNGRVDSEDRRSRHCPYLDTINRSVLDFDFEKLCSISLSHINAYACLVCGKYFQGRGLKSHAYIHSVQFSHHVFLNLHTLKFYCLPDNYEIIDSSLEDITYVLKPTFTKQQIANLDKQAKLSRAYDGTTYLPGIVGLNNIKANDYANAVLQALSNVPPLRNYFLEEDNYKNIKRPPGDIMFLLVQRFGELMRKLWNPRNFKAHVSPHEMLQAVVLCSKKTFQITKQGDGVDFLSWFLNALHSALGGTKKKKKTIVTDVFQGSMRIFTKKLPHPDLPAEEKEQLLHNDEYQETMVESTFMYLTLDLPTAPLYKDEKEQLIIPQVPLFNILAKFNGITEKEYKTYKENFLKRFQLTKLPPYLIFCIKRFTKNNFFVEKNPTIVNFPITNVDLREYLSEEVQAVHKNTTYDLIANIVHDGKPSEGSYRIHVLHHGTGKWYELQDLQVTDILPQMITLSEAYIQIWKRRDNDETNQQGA
Procedure, shortened: as §1

[5] = target: T4, USP4 (UniProt Q13107)
T4 sequence (whole entry): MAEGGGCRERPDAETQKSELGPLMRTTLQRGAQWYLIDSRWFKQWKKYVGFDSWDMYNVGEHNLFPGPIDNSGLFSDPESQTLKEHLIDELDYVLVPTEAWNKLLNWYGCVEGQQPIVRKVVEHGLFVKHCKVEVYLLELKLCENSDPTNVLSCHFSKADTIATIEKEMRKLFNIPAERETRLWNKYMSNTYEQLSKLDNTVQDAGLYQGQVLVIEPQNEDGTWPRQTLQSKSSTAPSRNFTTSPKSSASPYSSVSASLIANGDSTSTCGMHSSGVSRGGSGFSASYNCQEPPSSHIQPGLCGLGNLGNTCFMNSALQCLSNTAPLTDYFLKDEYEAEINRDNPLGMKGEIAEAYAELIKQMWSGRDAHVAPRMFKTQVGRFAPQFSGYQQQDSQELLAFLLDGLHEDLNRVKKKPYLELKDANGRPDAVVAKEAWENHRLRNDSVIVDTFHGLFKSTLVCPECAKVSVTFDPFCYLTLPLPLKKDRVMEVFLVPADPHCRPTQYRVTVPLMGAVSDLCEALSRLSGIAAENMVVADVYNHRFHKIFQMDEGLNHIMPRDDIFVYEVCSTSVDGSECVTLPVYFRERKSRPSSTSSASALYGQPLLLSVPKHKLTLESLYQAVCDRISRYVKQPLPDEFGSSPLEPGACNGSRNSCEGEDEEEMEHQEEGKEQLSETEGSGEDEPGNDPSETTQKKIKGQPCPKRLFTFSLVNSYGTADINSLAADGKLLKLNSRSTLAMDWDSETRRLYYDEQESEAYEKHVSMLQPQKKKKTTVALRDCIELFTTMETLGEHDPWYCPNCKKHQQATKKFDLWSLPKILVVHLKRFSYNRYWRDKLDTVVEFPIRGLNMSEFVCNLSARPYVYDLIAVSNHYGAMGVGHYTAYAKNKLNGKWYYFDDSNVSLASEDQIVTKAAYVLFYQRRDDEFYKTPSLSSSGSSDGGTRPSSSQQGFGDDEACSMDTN
Procedure, shortened: as §1

Measured: log2 ratio of Biotin-Ahx-Ub-VS probe labelling

Chain of USP34 (Q70CQ2 whole entry, the tested form may be a part): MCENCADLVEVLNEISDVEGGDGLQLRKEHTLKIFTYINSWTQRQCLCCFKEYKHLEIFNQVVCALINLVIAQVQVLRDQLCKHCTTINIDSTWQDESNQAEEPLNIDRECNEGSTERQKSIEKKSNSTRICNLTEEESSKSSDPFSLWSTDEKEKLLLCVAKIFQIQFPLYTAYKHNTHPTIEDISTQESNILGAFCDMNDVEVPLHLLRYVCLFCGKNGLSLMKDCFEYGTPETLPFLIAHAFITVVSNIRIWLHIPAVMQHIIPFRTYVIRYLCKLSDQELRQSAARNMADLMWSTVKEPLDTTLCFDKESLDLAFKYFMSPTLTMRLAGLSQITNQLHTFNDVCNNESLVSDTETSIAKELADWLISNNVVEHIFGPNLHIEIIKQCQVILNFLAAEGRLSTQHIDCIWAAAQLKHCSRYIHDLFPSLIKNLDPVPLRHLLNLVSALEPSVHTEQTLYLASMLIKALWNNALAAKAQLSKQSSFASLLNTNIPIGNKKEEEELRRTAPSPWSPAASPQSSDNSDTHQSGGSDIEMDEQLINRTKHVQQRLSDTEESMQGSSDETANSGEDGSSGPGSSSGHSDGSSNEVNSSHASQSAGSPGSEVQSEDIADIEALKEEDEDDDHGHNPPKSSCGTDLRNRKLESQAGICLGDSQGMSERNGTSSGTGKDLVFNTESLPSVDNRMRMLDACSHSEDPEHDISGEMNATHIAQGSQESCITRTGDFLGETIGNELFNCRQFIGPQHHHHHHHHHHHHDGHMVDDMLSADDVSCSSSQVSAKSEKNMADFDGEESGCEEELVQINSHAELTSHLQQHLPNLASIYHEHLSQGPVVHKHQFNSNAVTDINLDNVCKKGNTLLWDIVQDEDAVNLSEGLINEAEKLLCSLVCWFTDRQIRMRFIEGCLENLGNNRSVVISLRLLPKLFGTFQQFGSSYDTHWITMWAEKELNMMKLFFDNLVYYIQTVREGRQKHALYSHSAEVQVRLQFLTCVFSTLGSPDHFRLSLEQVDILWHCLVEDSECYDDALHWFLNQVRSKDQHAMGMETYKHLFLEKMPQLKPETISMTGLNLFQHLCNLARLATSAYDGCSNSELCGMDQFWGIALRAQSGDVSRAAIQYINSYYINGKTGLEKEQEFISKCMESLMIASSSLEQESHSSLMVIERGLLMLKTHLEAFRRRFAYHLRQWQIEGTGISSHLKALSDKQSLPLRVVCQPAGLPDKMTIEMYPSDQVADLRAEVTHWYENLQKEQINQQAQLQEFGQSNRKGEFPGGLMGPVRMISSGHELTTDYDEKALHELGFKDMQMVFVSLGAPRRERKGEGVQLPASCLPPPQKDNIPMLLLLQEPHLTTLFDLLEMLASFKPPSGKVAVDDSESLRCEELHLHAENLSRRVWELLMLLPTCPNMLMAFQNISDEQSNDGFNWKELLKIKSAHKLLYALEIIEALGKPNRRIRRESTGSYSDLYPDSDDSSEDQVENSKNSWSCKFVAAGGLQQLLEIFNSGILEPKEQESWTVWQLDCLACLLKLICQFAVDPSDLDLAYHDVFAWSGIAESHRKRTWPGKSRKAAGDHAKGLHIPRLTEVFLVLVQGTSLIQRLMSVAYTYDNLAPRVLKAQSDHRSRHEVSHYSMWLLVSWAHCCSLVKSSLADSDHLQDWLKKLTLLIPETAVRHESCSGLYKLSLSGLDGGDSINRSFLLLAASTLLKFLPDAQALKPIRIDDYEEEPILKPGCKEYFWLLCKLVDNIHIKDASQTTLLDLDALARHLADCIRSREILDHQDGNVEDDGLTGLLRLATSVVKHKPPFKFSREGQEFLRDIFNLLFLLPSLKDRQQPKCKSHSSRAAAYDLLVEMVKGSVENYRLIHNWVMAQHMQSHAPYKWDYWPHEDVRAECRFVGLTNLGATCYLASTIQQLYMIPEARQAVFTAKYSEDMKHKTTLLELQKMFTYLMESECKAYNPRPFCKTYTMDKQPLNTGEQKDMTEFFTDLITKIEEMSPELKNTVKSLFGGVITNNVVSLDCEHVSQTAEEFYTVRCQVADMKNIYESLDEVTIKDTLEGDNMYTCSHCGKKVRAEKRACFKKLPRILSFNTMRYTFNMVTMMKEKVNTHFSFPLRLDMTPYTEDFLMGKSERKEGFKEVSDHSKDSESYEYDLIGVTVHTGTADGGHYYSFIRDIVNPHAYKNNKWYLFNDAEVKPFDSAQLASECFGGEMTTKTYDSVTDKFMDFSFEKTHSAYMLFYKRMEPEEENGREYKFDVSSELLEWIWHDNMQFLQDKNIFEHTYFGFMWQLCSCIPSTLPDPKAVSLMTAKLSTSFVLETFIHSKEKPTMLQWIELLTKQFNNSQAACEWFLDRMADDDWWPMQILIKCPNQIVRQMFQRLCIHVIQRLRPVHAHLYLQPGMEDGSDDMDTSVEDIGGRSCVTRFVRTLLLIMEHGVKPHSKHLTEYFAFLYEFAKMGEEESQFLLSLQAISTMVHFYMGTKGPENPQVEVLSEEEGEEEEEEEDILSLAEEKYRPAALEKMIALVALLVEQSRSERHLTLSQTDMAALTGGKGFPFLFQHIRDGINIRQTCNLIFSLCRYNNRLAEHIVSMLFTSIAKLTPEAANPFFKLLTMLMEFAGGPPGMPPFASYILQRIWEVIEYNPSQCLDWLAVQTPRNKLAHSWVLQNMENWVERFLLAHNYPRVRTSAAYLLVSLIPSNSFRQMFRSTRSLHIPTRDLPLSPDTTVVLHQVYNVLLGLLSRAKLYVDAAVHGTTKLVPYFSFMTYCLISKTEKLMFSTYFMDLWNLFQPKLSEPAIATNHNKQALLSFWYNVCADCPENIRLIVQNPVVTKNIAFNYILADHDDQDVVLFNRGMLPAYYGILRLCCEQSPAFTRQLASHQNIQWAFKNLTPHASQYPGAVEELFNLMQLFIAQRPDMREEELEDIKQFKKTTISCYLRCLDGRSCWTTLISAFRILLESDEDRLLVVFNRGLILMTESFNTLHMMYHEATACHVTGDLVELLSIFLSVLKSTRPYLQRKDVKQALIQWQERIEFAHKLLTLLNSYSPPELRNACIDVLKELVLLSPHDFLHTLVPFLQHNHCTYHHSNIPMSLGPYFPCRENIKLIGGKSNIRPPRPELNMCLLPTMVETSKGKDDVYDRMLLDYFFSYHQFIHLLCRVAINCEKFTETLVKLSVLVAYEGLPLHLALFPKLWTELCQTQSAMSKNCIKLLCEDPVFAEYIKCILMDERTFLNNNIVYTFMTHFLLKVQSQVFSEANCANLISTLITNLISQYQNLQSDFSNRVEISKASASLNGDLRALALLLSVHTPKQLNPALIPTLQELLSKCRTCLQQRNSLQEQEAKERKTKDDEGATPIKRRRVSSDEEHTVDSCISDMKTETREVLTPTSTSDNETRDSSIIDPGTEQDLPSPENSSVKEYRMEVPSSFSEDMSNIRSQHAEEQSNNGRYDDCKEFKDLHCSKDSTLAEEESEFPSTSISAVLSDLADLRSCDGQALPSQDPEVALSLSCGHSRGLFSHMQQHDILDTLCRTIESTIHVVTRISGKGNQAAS

Cc1ccc(CC(CO)CNC(=O)CCl)cc1 (stereo not given)
inactive: [1] -0.117 | [2] -0.19 | [3] -0.239 | [4] -0.321 | [5] -0.14

Source: the supplement of paper PMC11732987, “Enantioselective OTUD7B fragment discovery through chemoproteomics screening and high-throughput optimisation” (Communications Chemistry, 2025)
